The values below come from PubChem BioAssay (NCATS).

Values joined by “and” are separate entries in the source; they are usually repeats but may differ in a detail not shown here. Identical values can stand only once. Results filed as inconclusive are left out. Active and inactive are the calls of the source. Unless noted, the call rests on the fitted dose curve.

For assay [1], the target named is Glucocorticoid receptor (Homo sapiens) (UniProt P04150). Briefly: qHTS assay for small molecule agonists of glucocorticoid receptor signaling (AID 588532; active means well fitted curve in the direction sought with a large enough effect in the signal ratio, with a control signal flat; the % refers to the signal ratio;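 further: 100% = dexamethasone at 0.1 µM and 0% = DMSO only wells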). As to conditions: HeLa MMTV-bla, beta-lactamase ratio, agonist, 18 h; activation: stronger effect = higher value, percent of dexamethasone control, DMSO zero. The method in brief: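 HeLa GRE-bla reporter cells; 18 h compound exposure at 37 C; 2 h CCF4 loading at room temperature; fluorescence at 460 and 530 nm; EC50 by Hill equation.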
(In qHTS, concentration-response curves come from the screen itself.)

In assay [2] the target is Peroxisome proliferator-activated receptor delta (Homo sapiens) (UniProt Q03181). As to the kind of experiment: qHTS assay for small molecule agonists of peroxisome proliferator-activated receptor delta signaling (AID 588534).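 Further: 0% = DMSO basal wells and 100% = positive control agonist at 10 µM.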 The gist of the method:
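Reporter cells were plated and held 5 hrs at 37 C before compounds were added. After 18 hrs at 37 C, CCF4 dye was loaded for 2 hrs at RT and fluorescence measured.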

A short description of assay [3]: qHTS assay for small molecule antagonists of peroxisome proliferator-activated receptor delta signaling (AID 588535).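 Further: cells co-treated with a PPAR-delta agonist as stimulator during compound exposure.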 As to conditions: HEK293T PPARd-UAS-bla, beta-lactamase FRET ratio, 18 h; 460 nm channel. The method in brief:
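Cells were seeded at 4000 per well in assay medium containing 2% charcoal/dextran FBS and held 5 hrs at 37 C. Compounds were then added for 18 hrs. CCF4 substrate was applied for 2 hrs at room temperature before fluorescence reading.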

The target of assay [4] is Peroxisome proliferator-activated receptor gamma (Homo sapiens) (UniProt P37231). Briefly: qHTS assay for small molecule agonists of peroxisome proliferator-activated receptor gamma signaling (AID 588536; active means well fitted curve in the direction sought with a large enough effect in the signal ratio, with a control signal flat, not every such curve was filed as active; the % refers to the signal ratio;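 further: 0% = DMSO basal wells and 100% = rosiglitazone at 2 µM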). The gist of the method: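 GeneBLAzer PPAR-gamma-UAS-bla HEK293 cells in 1% charcoal/dextran-treated FBS medium were treated 16 h at 37 C with compounds. Beta-lactamase activity was read by CCF4 ratio (460/530 nm). Response was normalized to 2 uM rosiglitazone (100%) and DMSO, then Hill-fitted for EC50 and efficacy.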

For assay [5] the target is unchanged. Briefly: qHTS assay for small molecule antagonists of peroxisome proliferator-activated receptor gamma signaling (AID 588537; active means well fitted inhibition curve with a large enough effect in the signal ratio, with a control signal flat, not every such curve was filed as active; the % refers to the signal ratio;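 further: reporter cells co-stimulated with 50 nM rosiglitazone agonist during compound treatment; % of control where 0% means no effect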). The gist of the method: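 Step one: plate 3000 HEK293 UAS-bla cells per well in medium with 1% stripped serum and hold 6-6.5 h at 37 C. Step two: add compound and 50 nM agonist for 16 h. Step three: CCF4 loading, fluorescence read.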

For assay [6], the target named is Vitamin D3 receptor (Homo sapiens) (UniProt P11473). As to the kind of experiment: qHTS assay for small molecule antagonists of vitamin D receptor signaling (AID 588541).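 Further: receptor activated by calcitriol during compound treatment; series mostly up to about 77 µM; on the % scale 0 is the no-effect control and ±100 the full control effect.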 The gist of the method: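 VDR-UAS-bla HEK293T cells in 2% charcoal-stripped FBS were stimulated with 1-alpha,25-dihydroxyvitamin D3 (3 nM final) plus compound for 16 h at 37 C. The beta-lactamase CCF4 readout was normalized to 50 nM agonist and DMSO, and Hill fits gave IC50.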

Assay [7] has the same target. As to the kind of experiment: qHTS assay for small molecule agonists of vitamin D receptor signaling (AID 588543).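 Further: 0% = DMSO basal and 100% = reference agonist control.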 The method in brief:
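β-lactamase reporter, VDR-UAS-bla HEK293T, agonist mode. Cells plated 5 h at 37 °C, compound titration 16 h at 37 °C, CCF4 dye 2 h RT, ratio 460/530 nm. Hill fit → EC50, efficacy vs 50 nM 1α,25-(OH)2D3.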

Assay [8] has as its target Thyroid hormone receptor beta (Homo sapiens) (UniProt P10828). As to the kind of experiment: qHTS assay for small molecule agonists of thyroid hormone receptor beta signaling (AID 588545).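 Further: 0% = DMSO only and 100% = 10 nM T3.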 The method in brief: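 Compounds were tested as agonists in TR-UAS-bla-GripTite HEK 293 cells. After 18 hrs at 37 C, CCF4 substrate was added and fluorescence read after 2 hrs at room temperature.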

A short description of assay [9]: qHTS assay for small molecule antagonists of retinoid X receptor alpha signaling (AID 588546; active means well fitted inhibition curve with a large enough effect in the signal ratio, with a control signal flat, not every such curve was filed as active; the % refers to the signal ratio;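 further: cells stimulated with 9-cis-retinoic acid as agonist; on the % scale 0 is the no-effect control and ±100 the full control effect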). As to conditions: HEK293T RXRa-UAS-bla, beta-lactamase ratio, antagonist mode; measured here: W530 green channel, cytotoxicity proxy. The gist of the method: (§1)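 Beta-lactamase reporter inhibition, read as CCF4 fluorescence ratio (ex 405, em 460/530 nm) after 2 h at RT. HEK293T UAS-bla cells, 2500/well, were stimulated with 9-cis-RA at 500 or 100 nM final alongside test compound for 18 h at 37 C.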

The target of assay [10] is Retinoic acid receptor RXR-alpha (Homo sapiens) (UniProt P19793). The assay is described as above. As to conditions: HEK293T RXRa-UAS-bla, beta-lactamase ratio, antagonist mode. The method in brief: as §1
Assay [11] has as its target Thyroid hormone receptor beta (Homo sapiens) (UniProt P10828). Briefly: qHTS assay for small molecule antagonists of thyroid hormone receptor beta signaling (AID 588547; active means well fitted inhibition curve with a large enough effect in the signal ratio, with a control signal flat, not every such curve was filed as active; the % refers to the signal ratio;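 further: cells stimulated with 0.4 nM T3 agonist during compound exposure; series mostly up to about 77 µM; on the % scale 0 is the no-effect control and ±100 the full control effect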). The following applies: TR-UAS-bla HEK293, beta-lactamase ratio, antagonist mode, 18 h. The method in brief: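 TR-UAS-bla GripTite HEK293 cells in 2% charcoal/dextran FBS medium; compounds 0.59 nM to 92 uM with T3 at 0.4nM final, 18 h at 37 C. Beta-lactamase read by CCF4 fluorescence (460/530 nm); Hill fits gave IC50 and efficacy.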

A short description of assay [12]: qHTS assay for small molecule activators of the p53 signaling pathway (AID 651743; active means well fitted activation curve with a large enough effect in the signal ratio, not every such curve was filed as active; the % refers to the signal ratio; further: series mostly up to about 92 µM; % of control where 0% means no effect). The following applies: HCT-116 p53RE-bla, beta-lactamase FRET ratio, 16 h; activation: stronger effect = higher value. The gist of the method: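 HCT-116 p53RE-bla, 4,000 cells/well; 5 h settle; cpd/DMSO 16 h, 37 C; LiveBLAzer B/G 2 h RT; fluorescence intensity.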
Assay [13] in a line: qHTS assay for environmental chemicals that activate the Aryl hydrocarbon Receptor (AhR) signaling pathway (AID 651777; active means well fitted curve in the direction sought with a large enough effect; an effect the other way counts as inactive or inconclusive; further: % of control where 0% means no effect; nearly all actives have a fitted effect of over 15% in size). The following applies: 1A2-DRE human hepatoma cells, luciferase, 24 h; activation: stronger effect = higher value. The gist of the method: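 Induction of CYP1A2 transcription through AhR is detected by luciferase in 1A2-DRE hepatoma cells. Compounds or DMSO act for 24 hr at 37 C before a 30 min One-Glo step at room temperature.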

In assay [14] the target is Peroxisome proliferator-activated receptor alpha (Homo sapiens) (UniProt Q07869). As to the kind of experiment: qHTS assay for small molecule agonists of the peroxisome proliferator-activated receptor alpha (PPARalpha) signaling pathway (AID 651778; active means well fitted curve in the direction sought with a large enough effect; an effect the other way counts as inactive or inconclusive; further: % of control where 0% means no effect). As to conditions: PathHunter PPARalpha complementation, chemiluminescence, 6 h; max response: stronger effect = higher value. The gist of the method:
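Enzyme-fragment complementation assay in which ligand-bound PPARalpha translocates and forms an active enzyme that generates chemiluminescence. Cells were plated overnight, exposed to compound for 6 hr at 37 C, and then given detection reagent for 60 min at room temperature.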

The nature of assay [15]: qHTS assay for small molecule agonists of the antioxidant response element (ARE) signaling pathway measured by Nrf2-dependant transcriptional activity (AID 720636; active means well fitted curve in the direction sought with a large enough effect in the repeat runs; an effect the other way counts as inactive or inconclusive;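 further: HepG2 cells with an ARE-driven luciferase reporter; % of control where 0% means no effect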). The gist of the method: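 We exposed ARE-luc HepG2 cells, seeded in assay medium with 1% dialyzed FBS and allowed 6 hr to adhere, to test compounds overnight (16 hr, 37 C) before measuring luciferase with ONE-Glo.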

Assay [16] is described as follows: qHTS assay for small molecule agonists of the antioxidant response element (ARE) signaling pathway measured by Nrf2-dependant transcriptional activity - cell viability counter screen (AID 720653; active means well fitted curve in the direction sought with a large enough effect in the repeat runs; an effect the other way counts as inactive or inconclusive; further: on the % scale 0 is the no-effect control and ±100 the full control effect). The following applies: ARE-bla HepG2 viability, CellTiter-Glo ATP luminescence, 16 h; max response: stronger effect = lower value. The gist of the method: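 ARE-bla HepG2 cells treated with compounds for 16 h at 37C; this counter screen measures viability as intracellular ATP by CellTiter-Glo luminescence after 30 min at room temperature.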

Assay [17] in a line: qHTS assay for cell viability of HEK293 cells (AID 743288; active means well fitted curve in the direction sought with a large enough effect; an effect the other way counts as inactive or inconclusive; further: on the % scale 0 is the no-effect control and ±100 the full control effect; nearly all actives have a fitted effect of over 50% in size). As to conditions: ATP luminescence (CellTiter-Glo), 18 h; max response: stronger effect = lower value. The gist of the method: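 Environmental chemicals tested in qHTS format against parental HEK293 cells; 18 h treatment, 37 C; read-out ATP luminescence (CellTiter-Glo), 30 min RT development.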
Assay [18] in a line: qHTS assay for cell viability of the p53RE-bla HCT-116 cell line (AID 743292; active means well fitted curve in the direction sought with a large enough effect; an effect the other way counts as inactive or inconclusive; further: on the % scale 0 is the no-effect control and ±100 the full control effect; nearly all actives have a fitted effect of over 55% in size). The gist of the method: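 In this qHTS counter-screen, metabolically competent p53RE-bla HCT-116 cells were counted via their ATP content. Compounds were applied for 16 h at 37 C and luciferase-coupled luminescence was measured.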
In assay [19] the target is Nuclear receptor subfamily 1 group I member 2 (Rattus norvegicus) (UniProt Q9R1A7). Briefly: qHTS assay for small molecule activators of the rat pregnane X receptor (rPXR) signaling pathway (AID 651751; call rule not given here; further: 0% is about no effect). As to conditions: rPXR reporter cells, luciferase (One-Glo), 24 h.
The target of assay [20] is Retinoic acid receptor RXR-alpha (Homo sapiens) (UniProt P19793). As to the kind of experiment: qHTS assay for small molecule agonists of retinoid X receptor alpha signaling (AID 588544).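 Further: 0% = DMSO basal wells and 100% = reference agonist.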

Chain of Peroxisome proliferator-activated receptor gamma (Homo sapiens) (P37231 whole entry, looked up): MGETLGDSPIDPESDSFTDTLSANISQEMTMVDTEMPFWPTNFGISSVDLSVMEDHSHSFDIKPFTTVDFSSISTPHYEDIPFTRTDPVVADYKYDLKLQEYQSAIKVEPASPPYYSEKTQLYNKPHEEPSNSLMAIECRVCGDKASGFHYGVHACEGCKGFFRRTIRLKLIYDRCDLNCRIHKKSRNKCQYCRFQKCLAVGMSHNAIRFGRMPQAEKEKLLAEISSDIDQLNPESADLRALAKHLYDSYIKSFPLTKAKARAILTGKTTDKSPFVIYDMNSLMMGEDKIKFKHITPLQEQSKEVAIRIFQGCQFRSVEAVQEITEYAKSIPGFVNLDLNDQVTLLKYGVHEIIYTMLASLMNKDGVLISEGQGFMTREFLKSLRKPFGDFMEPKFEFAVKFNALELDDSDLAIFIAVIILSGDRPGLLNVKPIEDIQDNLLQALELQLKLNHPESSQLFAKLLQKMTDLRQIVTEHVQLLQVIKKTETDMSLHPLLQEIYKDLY
Chain of Glucocorticoid receptor (Homo sapiens) (P04150 whole entry, looked up): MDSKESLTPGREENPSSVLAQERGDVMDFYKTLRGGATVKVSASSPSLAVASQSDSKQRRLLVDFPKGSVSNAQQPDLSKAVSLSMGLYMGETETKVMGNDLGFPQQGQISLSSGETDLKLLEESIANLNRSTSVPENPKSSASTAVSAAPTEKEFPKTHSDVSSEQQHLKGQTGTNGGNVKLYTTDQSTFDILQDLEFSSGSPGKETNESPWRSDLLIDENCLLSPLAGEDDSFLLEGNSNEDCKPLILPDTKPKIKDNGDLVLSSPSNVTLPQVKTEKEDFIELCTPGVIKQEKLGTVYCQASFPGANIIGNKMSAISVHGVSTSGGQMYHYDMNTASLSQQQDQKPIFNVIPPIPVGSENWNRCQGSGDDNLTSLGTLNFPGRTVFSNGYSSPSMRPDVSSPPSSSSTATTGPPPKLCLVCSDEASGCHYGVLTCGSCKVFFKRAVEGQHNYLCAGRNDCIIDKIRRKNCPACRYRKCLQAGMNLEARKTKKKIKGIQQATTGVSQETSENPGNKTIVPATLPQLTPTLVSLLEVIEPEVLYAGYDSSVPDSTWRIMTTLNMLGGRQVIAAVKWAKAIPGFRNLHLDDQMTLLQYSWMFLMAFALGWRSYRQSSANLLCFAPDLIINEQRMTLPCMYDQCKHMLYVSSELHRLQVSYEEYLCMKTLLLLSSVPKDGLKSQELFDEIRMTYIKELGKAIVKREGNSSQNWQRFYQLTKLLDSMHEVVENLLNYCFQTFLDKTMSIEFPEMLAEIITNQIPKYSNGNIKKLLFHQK
Chain of Vitamin D3 receptor (Homo sapiens) (P11473 whole entry, looked up): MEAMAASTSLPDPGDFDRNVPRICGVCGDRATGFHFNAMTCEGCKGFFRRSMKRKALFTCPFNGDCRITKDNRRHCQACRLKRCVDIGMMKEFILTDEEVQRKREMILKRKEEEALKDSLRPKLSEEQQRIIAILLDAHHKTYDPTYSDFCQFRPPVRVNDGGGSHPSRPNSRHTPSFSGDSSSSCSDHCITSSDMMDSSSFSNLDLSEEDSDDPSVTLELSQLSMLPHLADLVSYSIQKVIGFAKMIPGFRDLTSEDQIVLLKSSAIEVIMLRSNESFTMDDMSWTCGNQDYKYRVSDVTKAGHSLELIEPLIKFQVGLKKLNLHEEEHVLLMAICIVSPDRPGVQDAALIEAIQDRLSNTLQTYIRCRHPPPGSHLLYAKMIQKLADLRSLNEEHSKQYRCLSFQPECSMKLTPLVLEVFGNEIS
Chain of Thyroid hormone receptor beta (Homo sapiens) (P10828 whole entry, looked up): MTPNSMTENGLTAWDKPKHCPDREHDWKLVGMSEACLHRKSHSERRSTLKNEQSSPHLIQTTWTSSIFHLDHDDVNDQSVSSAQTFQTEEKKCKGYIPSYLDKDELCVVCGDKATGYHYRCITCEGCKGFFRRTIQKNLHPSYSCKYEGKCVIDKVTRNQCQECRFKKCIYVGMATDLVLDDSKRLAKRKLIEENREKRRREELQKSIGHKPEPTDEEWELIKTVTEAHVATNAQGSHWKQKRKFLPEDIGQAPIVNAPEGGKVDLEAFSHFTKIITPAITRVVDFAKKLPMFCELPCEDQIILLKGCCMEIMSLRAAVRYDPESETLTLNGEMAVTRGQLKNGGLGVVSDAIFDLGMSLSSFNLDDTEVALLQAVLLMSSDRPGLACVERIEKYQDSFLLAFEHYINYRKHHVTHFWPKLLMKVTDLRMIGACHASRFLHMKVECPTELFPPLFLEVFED
Chain of Peroxisome proliferator-activated receptor alpha (Homo sapiens) (Q07869 whole entry, looked up, the tested form may be a part): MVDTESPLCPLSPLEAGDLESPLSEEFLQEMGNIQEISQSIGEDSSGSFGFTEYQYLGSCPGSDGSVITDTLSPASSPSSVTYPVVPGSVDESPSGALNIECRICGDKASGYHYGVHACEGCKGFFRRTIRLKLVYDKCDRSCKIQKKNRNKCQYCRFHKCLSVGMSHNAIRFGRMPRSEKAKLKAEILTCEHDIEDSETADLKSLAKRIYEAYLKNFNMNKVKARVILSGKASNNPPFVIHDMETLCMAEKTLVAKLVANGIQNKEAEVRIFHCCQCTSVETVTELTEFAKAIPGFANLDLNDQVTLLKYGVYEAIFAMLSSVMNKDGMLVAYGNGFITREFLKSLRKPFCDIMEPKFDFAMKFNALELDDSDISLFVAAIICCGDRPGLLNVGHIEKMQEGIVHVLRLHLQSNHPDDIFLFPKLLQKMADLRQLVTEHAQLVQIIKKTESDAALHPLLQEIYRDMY
Chain of Nuclear receptor subfamily 1 group I member 2 (Rattus norvegicus) (Q9R1A7 whole entry, looked up): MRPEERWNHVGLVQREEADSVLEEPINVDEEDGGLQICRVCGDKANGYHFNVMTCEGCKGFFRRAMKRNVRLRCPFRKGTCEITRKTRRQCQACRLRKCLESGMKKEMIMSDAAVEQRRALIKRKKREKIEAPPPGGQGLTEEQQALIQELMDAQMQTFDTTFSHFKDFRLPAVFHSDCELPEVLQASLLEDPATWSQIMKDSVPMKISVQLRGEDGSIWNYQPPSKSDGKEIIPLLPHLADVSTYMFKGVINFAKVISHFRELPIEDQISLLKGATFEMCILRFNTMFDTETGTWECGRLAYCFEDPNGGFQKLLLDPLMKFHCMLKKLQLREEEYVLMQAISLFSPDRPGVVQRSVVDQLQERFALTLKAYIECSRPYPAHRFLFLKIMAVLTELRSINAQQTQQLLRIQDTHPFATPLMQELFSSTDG
Chain of Peroxisome proliferator-activated receptor delta (Homo sapiens) (Q03181 whole entry, looked up): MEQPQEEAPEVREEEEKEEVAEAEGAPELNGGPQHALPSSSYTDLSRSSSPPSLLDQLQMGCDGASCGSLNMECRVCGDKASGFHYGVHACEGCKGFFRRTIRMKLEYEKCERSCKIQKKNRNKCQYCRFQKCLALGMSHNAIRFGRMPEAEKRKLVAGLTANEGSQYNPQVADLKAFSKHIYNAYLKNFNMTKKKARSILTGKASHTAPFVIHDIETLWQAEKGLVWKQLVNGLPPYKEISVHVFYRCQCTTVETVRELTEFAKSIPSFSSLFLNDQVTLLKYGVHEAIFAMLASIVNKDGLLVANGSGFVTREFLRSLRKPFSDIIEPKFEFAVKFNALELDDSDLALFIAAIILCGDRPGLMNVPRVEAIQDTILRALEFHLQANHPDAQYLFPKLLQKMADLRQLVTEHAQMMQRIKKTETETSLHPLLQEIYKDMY
Chain of Retinoic acid receptor RXR-alpha (Homo sapiens) (P19793 whole entry, looked up): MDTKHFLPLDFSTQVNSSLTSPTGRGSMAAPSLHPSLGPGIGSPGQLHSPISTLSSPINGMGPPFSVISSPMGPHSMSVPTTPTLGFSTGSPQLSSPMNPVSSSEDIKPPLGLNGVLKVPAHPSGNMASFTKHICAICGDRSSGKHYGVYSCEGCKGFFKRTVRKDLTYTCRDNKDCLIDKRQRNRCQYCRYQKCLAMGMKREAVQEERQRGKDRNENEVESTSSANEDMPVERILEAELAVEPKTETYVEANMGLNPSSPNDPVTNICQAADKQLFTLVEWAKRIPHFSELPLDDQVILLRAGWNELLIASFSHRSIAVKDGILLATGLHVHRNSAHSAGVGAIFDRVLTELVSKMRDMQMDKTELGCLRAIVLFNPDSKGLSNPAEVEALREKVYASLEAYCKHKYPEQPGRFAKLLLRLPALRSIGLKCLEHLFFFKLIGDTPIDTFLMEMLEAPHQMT

For `CCCOc1nn(C(=O)NS(=O)(=O)c2ccccc2C(=O)OC)c(=O)n1C`, the activation in assay [1] was -2.11% (inactive); in [12], 0.234% (inactive); in assay [13], 0.148% (inactive). In addition, the call in assay [2] and in assay [7] was inactive. The max response in assay [3] was 41%; in [9], -18%; in assay [10] it was -2.92% (inactive); in [14] it was 0.0457% (inactive); in assay [16] it was -11.6% (inactive); in assay [17], -4.57% (inactive). The max response in assay [19] was 4.67% (inactive). Moreover, the Potency entry in assay [4], in [5], in [6], in [8], in [15] and in [18] was “inactive” each time. For the same compound, in assay [11], the activity change % (negative = inhibition) is 10.6% (inactive).
Consider `CC1=C(C(=O)Nc2ccccc2)SCCO1`, for which the results for the activation in [1] and in assay [12] were -5.7% (inactive) and 1.21% (inactive), respectively. Further, the outcome in [2] and in assay [7] was inactive. The Potency entry in assay [4], in [5], in [6] and in [20] was “inactive” throughout. Moreover, the max response in assay [9] was -5.88%; in [10] it was -6.74% (inactive); in [14] it was -3.16% (inactive); in assay [16] it was -4.21% (inactive); in assay [17] it was -15.4% (inactive). In assay [11], the activity change % (negative = inhibition) was 3.71% (inactive).
`CCCCOC(=O)[C@@H](C)Oc1ccc(Oc2ccc(C#N)cc2F)cc1`: the activation in assay [1] was -11.2% (inactive); in assay [12], -5.96% (inactive); in [13], -2.2% (inactive). In addition, the outcome in [2] and in assay [7] was inactive. In addition, the Potency result in assay [4], in assay [5], in assay [20], in assay [8] and in assay [15] was “inactive” throughout. For the same compound, the max response is 13.4% in assay [9]; 12.7% (inactive) in assay [10]; 5.77% (inactive) in [14]; -7.64% (inactive) in assay [16]; 2.82% (inactive) in assay [17]; 1.04% (inactive) in assay [19]. The activity change % (negative = inhibition) in assay [11] was 0.16% (inactive).
As to `COC(=O)/C=C(\C)OP(=O)(OC)OC`, the activation in assay [1] was -1.06% (inactive); in assay [13], 0.265% (inactive). In [2], the compound was called inactive. Further, the max response was -21.6% in assay [3]; -19.7% in assay [9]; -10.3% (inactive) in assay [10]; -1.45% (inactive) in assay [14]; 12.7% (inactive) in [16]; -3.83% (inactive) in assay [17]. Further, in assay [19], the max response was -0.069% (inactive). Moreover, the Potency result in assay [6], in assay [20], in [8], in [15] and in [18] was “inactive” in each case.
In the case of `O=C(O)C(F)(F)C(F)(F)C(F)(F)C(F)(F)C(F)(F)C(F)(F)C(F)(F)C(F)(F)C(F)(F)F`, the activation in assay [1] was -0.443% (inactive); in assay [12] it was 5.35% (inactive); in assay [13] it was -2.6% (inactive) and 0.106% (inactive). In [2], the call was inactive. Also, the max response in assay [3] is 7.25% and 27.2%; in assay [9], -7.72%; in assay [10], 20.8% (inactive); in [14] it was -0.9% (inactive) and 3.39% (inactive); in assay [16] it was -6.6% (inactive) and -12.4% (inactive); in assay [19], -0.489% (inactive) and -1.36% (inactive). Moreover, the Potency result in assay [4], in assay [5], in assay [20], in [8], in assay [15] and in assay [18] was “inactive” throughout. Moreover, the activity change % (negative = inhibition) in assay [11] is -14.6% (inactive) and -11.9% (inactive).
On to `CN/C(=N\[N+](=O)[O-])NCc1cnc(Cl)s1`, for which the Potency entry in assay [4], in [5], in assay [6], in [20], in [8] and in assay [15] was “inactive” each time. In addition, the Potency result in [18] is “inactive”. For the same compound, the result in assay [7] was inactive. Also, the max response in assay [9] is -9.8%; in assay [10], -1.36% (inactive); in [14] it was -0.992% (inactive); in assay [16], 0.65% (inactive); in assay [17] it was -4.28% (inactive); in assay [19], 6.52% (inactive). The activity change % (negative = inhibition) in assay [11] was -15.1% (inactive). Besides, the activation in assay [13] is 1.58% (inactive).
